The target in this experiment is Thyroid hormone receptor beta (Homo sapiens) (UniProt P10828). The experiment can be described thus: Cell-based Gene Reporter Secondary Assay to Characterize qHTS Inhibitors of the Interaction of Thyroid Hormone Receptor and Steroid Receptor Coregulator 2. From the text:
NIH Molecular Libraries Probe Production Network [MLPCN] NIH Chemical Genomics Center [NCGC] MLPCN Grant: DK058080 Assay Provider: R. Kip Guy, St. Jude Children's Research Hospital NCGC Assay Overview: Thyroid receptor (TR) regulates many homeostatic processes including basal metabolism, cardiovascular function, body weight, and lipid trafficking. TR modulators are potential therapeutics for obesity and hyperlipidemias but current thyroid analogs have undesirable side effects, particularly cardiac stimulation. This secondary assay characterized selected actives identified in the qHTS for Inhibitors of the Interaction of Thyroid Hormone Receptor and Steroid Receptor Coregulator 2. The human follicular thyroid carcinoma cell line WRO (kindly provided by Dr. M. D. Ringel) stably expresses TRbeta and a luciferase reporter gene fused to TR response element. The addition of T3 ligand elevates expression of the TRE luciferase reporter. This assay measures the transcriptional activity of compounds.
NCGC Assay Protocol Summary: Cells were maintained in RPMI 1640 culture medium supplemented with 10% heat-inactivated FBS, 0.33 mg/ml hygromycin, 0.33 mg/ml geneticin, 50 units/ml penicillin, 50 ug/ml streptomycin. […] Following incubation, plates were equilibrated at ambient temperature for 30 min, 30 ul of Bright-Glo (Promega) was added and luminescence was detected by an EnVision (PerkinElmer).

This note sets out measurements from PubChem BioAssay AID1567 (National Center for Advancing Translational Sciences (NCATS), 2009).

Results filed as inconclusive are left out. A call without a number means that no potency is given here. Calls of active or inactive are those of the source. The call rests on the fitted dose curve; in most records, active means well fitted inhibition curve with a large enough effect; inconclusive means small, poorly fitted or top-dose-only effect, or effect the other way; inactive means no such curve, though single readings can be large or run the other way.

Sequence of Thyroid hormone receptor beta (Homo sapiens) (P10828 whole entry, looked up): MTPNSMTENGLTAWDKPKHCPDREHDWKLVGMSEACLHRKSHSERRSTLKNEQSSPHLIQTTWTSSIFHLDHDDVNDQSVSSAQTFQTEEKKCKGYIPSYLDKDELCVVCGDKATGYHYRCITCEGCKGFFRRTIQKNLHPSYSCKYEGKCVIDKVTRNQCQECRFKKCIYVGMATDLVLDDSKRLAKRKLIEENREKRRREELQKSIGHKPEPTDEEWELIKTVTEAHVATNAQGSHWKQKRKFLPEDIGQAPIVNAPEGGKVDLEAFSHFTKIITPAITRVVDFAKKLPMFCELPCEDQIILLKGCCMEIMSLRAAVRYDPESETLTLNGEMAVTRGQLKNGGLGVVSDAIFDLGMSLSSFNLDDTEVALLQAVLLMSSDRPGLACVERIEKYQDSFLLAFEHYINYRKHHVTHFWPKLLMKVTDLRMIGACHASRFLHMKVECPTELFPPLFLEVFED

On to `CCCCCn1c(N)c(C(=O)NCc2cccs2)c2nc3ccccc3nc21`, for which the Potency entry was “inactive”. In the case of `COP(=S)(OC)Oc1ccc([N+](=O)[O-])cc1`, the Potency was 3.98 µM (active).
